The source made the active and inactive calls. Unless noted, the rule behind the calls is not given here.

Test [1] in a line: resazurin metabolic signal in HepG2 cells – cell-based, resazurin fluorescence, 24 h, PK04 Diversity Set, profiling panel (AID 1172). The settings on record: HepG2 viability, higher = more signal. (Resazurin is reduced to fluorescent resorufin, in cell work by metabolically active cells.)
Test [2] in a line: budding yeast growth changes without added modifier – OD600, strain BY4716, 24 h, basal condition, primary screen (AID 1173). The settings on record: S. cerevisiae BY4716 growth, OD600, 24 h; higher = more signal, called active from +8 up or from −8 down.
Test [3] can be described thus: viability profiling in MM1S myeloma cells – cell-based, resazurin fluorescence, basal, 24 h, PK04 Diversity Set, profiling panel (AID 1174).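 Note: MM1S multiple myeloma cell line.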 The settings on record: higher = more signal, called active from +8 up or from −8 down.
Test [4] concerns the target Dihydroorotate dehydrogenase (quinone), mitochondrial (Plasmodium falciparum (isolate 3D7)) (UniProt Q08210). Put plainly: inhibition of P. falciparum DHODH – biochemical, C-terminal His tag, absorbance 600 nm, primary screen (AID 1175).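 Note: recombinant parasite enzyme with a five histidine tag at its C terminus.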 The note with it: PfDHODH enzyme, DCIP absorbance 600 nm; higher = more signal, called active from +8 up or from −8 down.
The nature of test [5]: inhibition of PAO1 biofilm formation – strain PAO1, LB-PBS medium, absorbance 600 nm, primary screen (AID 1176). The note with it: P. aeruginosa PAO1 growth/biofilm, A600, 12 h; higher = more signal.
The nature of test [6]: growth modulation of vineyard yeast isolate – strain RM11-1a, OD600, basal, 24 h, primary screen (AID 1177).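 Note: cultures grown under basal conditions with no added stressor.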 The note with it: S. cerevisiae RM11-1a growth, OD600, 24 h; higher = more signal, called active from +8 up or from −8 down.
Test [7] is described as follows: growth of efflux-deficient E. coli DRC39 – strain DRC39, OD650, 24 h, E. coli filamentation inducers, primary screen (AID 1178).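 Note: growth measured as culture turbidity by optical density at 650 nm.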 The note with it: E. coli DRC39 acrAB, higher = more signal, called active from +8 up or from −8 down.
Test [8] is described as follows: growth of efflux-deficient E. coli DRC39 – strain DRC39, OD650, 48 h, E. coli filamentation inducers, primary screen (AID 1179).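 Note: screen aims at cell division blockers that make cells filament.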 The note with it: E. coli DRC39 delta-acrAB growth, higher = more signal, called active from +8 up or from −8 down.
A short description of test [9]: viability profiling in RPMI8226 myeloma cells – cell-based, resazurin fluorescence, basal, 24 h, PK04 Diversity Set, profiling panel (AID 1180).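 Note: RPMI8826 multiple myeloma cell line at 5000 cells per well.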 The settings on record: higher = more signal.
For test [10], the target named is E3 ubiquitin-protein ligase XIAP (Homo sapiens) (UniProt P98170). Put plainly: small molecules binding XIAP protein – biophysical, small-molecule microarray, fluorescence 635 nm, primary screen (AID 1181).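 Note: score merges 667 nm emission and signal to noise over triplicate slides.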 The settings on record: higher = more signal.
E3 ubiquitin-protein ligase XIAP (Homo sapiens), sequence (P98170 whole entry, looked up, the tested form may be a part): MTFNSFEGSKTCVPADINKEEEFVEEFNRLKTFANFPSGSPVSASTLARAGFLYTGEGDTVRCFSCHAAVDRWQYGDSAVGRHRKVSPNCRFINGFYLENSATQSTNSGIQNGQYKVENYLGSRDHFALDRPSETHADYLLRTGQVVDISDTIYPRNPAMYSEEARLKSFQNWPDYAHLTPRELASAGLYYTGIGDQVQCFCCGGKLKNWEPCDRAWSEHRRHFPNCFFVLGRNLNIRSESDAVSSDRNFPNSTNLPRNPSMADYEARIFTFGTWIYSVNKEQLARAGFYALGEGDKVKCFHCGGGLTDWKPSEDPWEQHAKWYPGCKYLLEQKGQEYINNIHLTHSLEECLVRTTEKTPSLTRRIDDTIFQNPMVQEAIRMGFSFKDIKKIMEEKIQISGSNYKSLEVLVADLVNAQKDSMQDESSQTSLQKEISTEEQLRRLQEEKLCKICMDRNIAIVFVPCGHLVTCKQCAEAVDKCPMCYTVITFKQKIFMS
Test [11] deals with XIP peptide (Xip251-270) binding. Put plainly: XIP fragment 251-270 binding compounds – biochemical, small-molecule microarray, fluorescence 635/667 nm, 0.1 µg/mL protein, primary screen (AID 1182). The note with it: fluorescent protein binding, 635 nm, higher = more signal, called active from +8 up or from −8 down.
Another test relates to XIP peptide (Xip251-270). Put plainly: compounds binding XIP fragment 251-270 – biochemical, small-molecule microarray, fluorescence 635/667 nm, 0.5 µg/mL protein, primary screen (AID 1183). The note with it: fluorescence 635 nm, higher = more signal.
The nature of test [12]: blood-stage malaria parasite viability loss – strain 3D7, DAPI fluorescence, 100 nL, primary screen (AID 1184).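 Note: parasites grown inside human red blood cells in medium with human serum.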 The settings on record: P. falciparum 3D7 growth, 3 d, higher = more signal.
Test [13] addresses Homeobox protein Hox-A13 (Mus musculus) (UniProt Q62424). Put plainly: disruptors of Hoxa13 oligonucleotide interaction – biochemical, fluorescence polarization, labeled oligonucleotide, primary screen (AID 1185). The settings on record: Hoxa13:DNA binding, 15 min, higher = more signal, called active from +8 up or from −8 down. (In general: Fluorescence polarisation rises when a labelled molecule tumbles more slowly, as on binding a larger partner.)

The nature of test [14]: blockers of DNA damage checkpoint Chk1 activation – imaging, HeLa, hydroxyurea, phospho-Chk1 antibody, percent positive cells, primary screen (AID 1186). The settings on record: hydroxyurea-induced phospho-Chk1 immunofluorescence imaging, higher = more signal.
Test [15] is described as follows: blockers of DNA damage checkpoint Chk1 activation – imaging, HeLa, hydroxyurea, phospho-Chk1 nuclear intensity, primary screen (AID 1187). The settings on record: hydroxyurea-induced phospho-Chk1 immunofluorescence imaging, higher = more signal.

Dihydroorotate dehydrogenase (quinone), mitochondrial (Plasmodium falciparum (isolate 3D7)), sequence (Q08210 whole entry, looked up): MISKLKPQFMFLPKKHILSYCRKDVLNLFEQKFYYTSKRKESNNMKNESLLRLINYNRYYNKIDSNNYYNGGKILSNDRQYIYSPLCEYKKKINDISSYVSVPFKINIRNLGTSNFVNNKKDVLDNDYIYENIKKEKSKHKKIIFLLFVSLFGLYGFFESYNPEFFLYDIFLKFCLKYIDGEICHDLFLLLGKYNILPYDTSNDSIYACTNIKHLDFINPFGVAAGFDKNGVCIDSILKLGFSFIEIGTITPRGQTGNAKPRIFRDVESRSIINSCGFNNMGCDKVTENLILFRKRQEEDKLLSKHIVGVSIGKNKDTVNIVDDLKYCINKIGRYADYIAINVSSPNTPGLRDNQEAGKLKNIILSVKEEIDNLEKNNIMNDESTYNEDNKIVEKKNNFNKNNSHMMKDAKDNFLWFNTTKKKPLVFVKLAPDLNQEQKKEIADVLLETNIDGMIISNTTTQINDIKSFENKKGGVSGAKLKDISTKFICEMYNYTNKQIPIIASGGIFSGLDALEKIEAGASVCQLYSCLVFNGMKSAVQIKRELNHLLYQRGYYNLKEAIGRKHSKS
Homeobox protein Hox-A13 (Mus musculus), sequence (Q62424 whole entry, looked up): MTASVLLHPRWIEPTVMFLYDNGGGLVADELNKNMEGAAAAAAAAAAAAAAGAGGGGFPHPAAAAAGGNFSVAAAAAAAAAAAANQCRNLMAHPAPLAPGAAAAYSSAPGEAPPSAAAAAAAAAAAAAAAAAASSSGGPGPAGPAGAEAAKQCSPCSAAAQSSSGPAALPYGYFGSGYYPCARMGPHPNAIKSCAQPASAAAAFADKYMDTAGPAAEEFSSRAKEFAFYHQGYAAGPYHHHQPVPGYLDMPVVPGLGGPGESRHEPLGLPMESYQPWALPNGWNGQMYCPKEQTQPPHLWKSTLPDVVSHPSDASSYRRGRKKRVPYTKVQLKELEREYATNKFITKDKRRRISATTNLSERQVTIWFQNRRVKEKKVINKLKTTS

With `COC(=O)[C@@]1(Cc2ccc(F)cc2)[C@H]2c3cc(C(=O)N(C)C)n(Cc4ccc(C)o4)c3C[C@H]2CN1C(=O)c1ccccc1`, the z-score in test [1] was -0.0869; in [2], 0.241 (inactive); in test [3], 0.003 (inactive); in test [5], 0.467 (inactive); in test [6], -0.0282 (inactive); in test [7], -0.359 (inactive). Moreover, the z-score in test [8] is -0.192 (inactive); in test [9], -0.0803; in test [12], -1.44; in [13], -2.94 (inactive); in [14], 0.262 (inactive); in [15] it was -0.0286 (inactive). For the same molecule, the composite z-score is -0.631 (inactive) in [4], 1.87 in test [10], 1.66 (inactive) in test [11] and 0.665 in the test on XIP peptide (Xip251-270).
On to `N#Cc1ccc(C(O)C2C=CC3C(=O)N(c4ccccc4)C(=O)C3N2Nc2ccccc2F)cc1` (centres undefined), for which the z-score was 1.46 in test [1]; -2.13 (inactive) in [2]; 0.55 (inactive) in test [3]; 0.0083 (inactive) in test [5]; -0.402 (inactive) in test [6]; -0.227 (inactive) in test [7]. The z-score was 0.692 (inactive) in test [8]; 0.148 in test [9]; -0.85 in [12]; -3.57 (inactive) in test [13]; -0.395 (inactive) in test [14]; -0.0743 (inactive) in [15]. Moreover, the composite z-score was 0.775 (inactive) in test [4], 0.205 in test [10], 0.339 (inactive) in [11] and 0.749 with XIP peptide (Xip251-270).
Turning to `CC(=O)NCCCC[C@@H]1NC(=O)[C@H]2C[C@@H](C(=O)NCCCCCNC(=O)CS)[C@@H](c3ccc(O)cc3)N2C1=O`, the z-score was -0.0321 in test [1]; 1.14 (inactive) in test [2]; 0.0985 (inactive) in [3]; 0.395 (inactive) in [5]; 0.949 (inactive) in [6]; -0.553 (inactive) in test [7]. Further, the z-score in test [8] is -0.574 (inactive); in [9] it was -0.213; in test [12] it was 0.147; in [13] it was -3.02 (inactive); in [14] it was 0.0401 (inactive); in [15], 0.176 (inactive). Further, the composite z-score was 0.452 (inactive) in test [4], 0.0503 in test [10], 0.184 (inactive) in test [11] and 0.805 in the test with XIP peptide (Xip251-270).
In the case of `CC(=O)n1cc(C(O)C2C=CC3C(=O)NC(=O)C3N2Nc2ccccn2)c2ccccc21` (centres undefined), the z-score was -1.3 in test [1]; 0.627 (inactive) in test [2]; -1.67 (inactive) in test [3]; 1.33 (inactive) in test [5]; 0.605 (inactive) in [6]; -0.641 (inactive) in test [7]. Moreover, the z-score is -0.109 (inactive) in [8]; -1.31 in test [9]; 0.249 in [12]; -2.99 (inactive) in test [13]; 0.5 (inactive) in test [14]; -0.392 (inactive) in test [15]. The composite z-score in [4] was 0.496 (inactive); in [10], 0.07; in test [11] it was -0.251 (inactive); with XIP peptide (Xip251-270), 0.785.
As for `CN(C)CCCC[C@@H]1NC(=O)[C@H]2C[C@@H](C(=O)NCCCCCN)[C@@H](c3cccc(OCCO)c3)N2C1=O`, the z-score in [1] is 0.306; in test [2], -0.7 (inactive); in test [3] it was 0.606 (inactive); in test [5] it was 0.118 (inactive); in test [6], -0.629 (inactive); in test [7] it was 0.139 (inactive). The z-score was -0.386 (inactive) in test [8]; 0.932 in test [9]; -0.419 in test [12]; -2.91 (inactive) in test [13]; 0.658 (inactive) in test [14]; 0.729 (inactive) in test [15]. Further, the composite z-score in test [4] is -0.997 (inactive); in test [10], 0.0101; in test [11], 2.88 (inactive); with XIP peptide (Xip251-270), 0.84.
For `CCCC[C@@H]1C[C@H]1[C@@H](NC(=O)c1cccnc1)c1ccc(Cl)cc1`, the z-score was 0.562 in test [1]; -6.77 (inactive) in test [2]; -0.731 (inactive) in test [3]; -0.0019 (inactive) in [5]; -2.78 (inactive) in test [6]; 0.014 (inactive) in test [7]. In addition, the z-score was -0.0491 (inactive) in test [8]; -0.663 in test [9]; -0.577 in test [12]; 1.33 (inactive) in [13]; -0.308 (inactive) in test [14]; -0.437 (inactive) in [15]. Besides, the composite z-score in test [4] is 0.303 (inactive); in test [10], -0.0948; in test [11], -1.19 (inactive); in the test on XIP peptide (Xip251-270), -1.83.
On to `COc1ccc(-c2cc3c(c(Cc4ccccc4)n2)[Si](C(C)C)(C(C)C)OC3)cn1`, for which the z-score was 0.177 in test [1]; -0.652 (inactive) in test [2]; -0.141 (inactive) in [3]; 0.0429 (inactive) in test [5]; 2 (inactive) in [6]; 0.184 (inactive) in test [7]. For the same molecule, the z-score was 0.0876 (inactive) in test [8]; 0.626 in test [9]; -2.79 in test [12]; -2.5 (inactive) in test [13]; -0.24 (inactive) in test [14]; -0.828 (inactive) in test [15]. For the same molecule, the composite z-score was 0.653 (inactive) in test [4], -0.0749 in test [10], 0.684 (inactive) in test [11] and -0.342 with XIP peptide (Xip251-270).
In the case of `COc1ccc(C(=O)Nc2ccc(CN3C(=O)[C@]4(O[C@H](CC(=O)N5CCC[C@H]5CO)[C@@H]([Si](C)(C)c5ccc(OC)cc5)[C@@H]4C)c4ccccc43)cc2)cc1`, the z-score in test [1] was -1.79; in [2], 0.082 (inactive); in test [3], -2.05 (inactive); in [5], 0.0245 (inactive); in test [6], 0.557 (inactive); in [7] it was -0.0895 (inactive). Moreover, the z-score is -0.381 (inactive) in [8]; -4.49 in [9]; 0.0279 in test [12]; -2.62 (inactive) in test [13]; 0.303 (inactive) in test [14]; 0.493 (inactive) in [15]. Besides, the composite z-score was -2.56 (inactive) in test [4], -0.361 in [10], 0.731 (inactive) in test [11] and 0.76 in the test on XIP peptide (Xip251-270).
As for `O=C1NC(=O)C2C1C=CC(C(O)C=Cc1ccc([N+](=O)[O-])cc1)N2Nc1ccc(Cl)cc1Cl` (centres undefined), the z-score is -1.22 in [1]; -6.66 (inactive) in test [2]; -1.19 (inactive) in test [3]; 0.807 (inactive) in [5]; 0.379 (inactive) in test [6]; 0.178 (inactive) in test [7]. The z-score in test [8] is -1.04 (inactive); in test [9], -0.615; in test [12], -0.143; in test [13] it was -5.55 (inactive); in test [14], 0.104 (inactive); in test [15], -0.171 (inactive). For the same molecule, the composite z-score in test [4] was 0.139 (inactive); in [10], -0.197; in [11], 2.22 (inactive); in the test on XIP peptide (Xip251-270) it was 0.692.

Values taken from PubChem BioAssay.
